Test results from PubChem BioAssay (EPA / NIEHS).
Active and inactive are the calls of the source. Rule for the calls: active = hit-call score of the fitted dose curve at least 0.9, where 1 is the maximum; inactive = score below 0.9.

assay: APR_HepG2_NuclearSize_24hr: Apredica 24-hour HepG2 Assay for Nuclear Size (AID 2282907); settings: high-content imaging, actives raise or lower the signal
Procedure: APR_HepG2_24hr is a cell-based, multiplexed-readout assay that uses HepG2, a human liver cell line, with measurements taken at 24 hours after chemical dosing in a 384-well plate.APR_HepG2_NuclearSize_24hr is one of 10 assay component(s) measured or calculated from the APR_HepG2_24hr assay. It is designed to make measurements of cell phenotype, a form of morphology reporter, as detected with fluorescence intensity signals by HCS Fluorescent Imaging technology.Data from the assay component APR_HepG2_NuclearSize_24hr was analyzed into 1 assay endpoint. This assay endpoint, APR_HepG2_NuclearSize_24hr, was analyzed with bidirectional fitting relative to DMSO as the negative control and baseline of activity. Using a type of morphology reporter, measures of all nuclear dna for gain or loss-of-signal activity can be used to understand the signaling at the nuclear-level. Furthermore, this assay endpoint can be referred to as a primary readout, because this assay has produced multiple assay endpoints where this one serves a signaling function. To generalize the intended target to other relatable targets, this assay endpoint is annotated to the cell morphology intended target family, where the subfamily is organelle conformation.
Cells were treated with dimethyl sulfoxide (DMSO) as a solvent control at a final concentration of 0.5% v/v or with compounds in DMSO with a resulting final DMSO concentration of 0.5% v/v. Compound treatment was done at concentrations of 0.39, 0.78, 1.56, 3.12, 6.24, 12.5, 25, 50, 100, and 200 uM in duplicate on each plate. Cells were treated with compounds for 1, 24, or 72 hr. Carbonyl […] m-chloro-phenylhydrazone (CCCP) and taxol were used as positive controls for mitochondrial function and cytoskeletal stability, respectively; DMSO served as the negative control for this experiment. Cells were fixed by the direct addition of 50 uL formaldehyde in Hank's Balanced Salt Solution (HBSS) to a final concentration of 3.7%. After incubation in the fixation medium for 30 min at room temperature (293-298 K), cells were rinsed twice with HBSS and treated with cell permeabilization buffer (16 uL of 0.5% Triton X-100) for 10 min at room temperature (293-298 K) before labeling. For mitochondrial membrane potential and mitochondrial measurements, pre-fixed cells were incubated with 50 uL of MitoTracker Red CMXRos (Invitrogen) at a concentration of 250 nM for 30 min before fixation. In the remaining cases, post-fixed cells were labeled by incubation with a multiplexed mixture of primary antibodies in HBSS for 60 min at room temperature (293-298 K) to detect immunoreactivity of c-Jun (1:500), phospho-histone H3 (1:100), phospho-histone H2A.x (1:200), p53 (1:400), alpha-tubulin (1:200) and Hoechst 33342 (2 ug/mL). Cells were labeled for multiplexed imaging on two separate plates: a) Hoechst 33342, MitoTracker Red, phospho-histone H3, and alpha-tubulin, and b) Hoechst 33342, phospho-histone H2A.x, and c-Jun. A final rinse with HBSS (50 uL) was performed before analysis. The primary and secondary antibodies for the proteins were phospho-histone H3 (rabbit anti-phospho-histone H3 and FITC-donkey anti-rabbit IgG), phospho-histone H2A.x (mouse anti-phospho-histone H2A.x and FITC-donkey anti-mouse IgG), c-Jun (rabbit anti-phospho-c-Jun and Cy3-donkey anti-rabbit IgG), p53 (sheep anti-p53 and Cy5-donkey anti-sheep IgG), alpha-tubulin (mouse anti-alpha-tubulin and Cy5-donkey anti-mouse IgG). These antibodies are available as the CellCiphr HepG2 assay kit (Millipore).Digital images of each well were captured using a Cellomics ArrayScan VTI (Thermo Scientific Cellomics) (0.8 NA objective, 0.63x optical coupler, and XF-93 filter set) at 20x magnification. The images were acquired using the autofocus feature of the ArrayScan instrument, which entails the following steps. First, the camera focuses on channel 1 (Hoechst 33342), where nuclei are identified. Second, a Z offset of 1 um is used for capturing mitochondria (MitoTracker Red). […]

Question: Which outcome does the source give for `OCCN(CCO)CCO` here?
Answer: inactive

Question: Which outcome does the source give for `O=C(O)C1(c2ccc3c(c2)OC[C@H](Cc2ccc(-c4ccccc4)cc2)[C@H]3O)CCCC1` here?
Answer: inactive

Question: Which outcome does the source give for `Cc1cc(C)cc(C)c1` here?
Answer: inactive

Question: For `N#Cc1cccnc1`, which outcome is on record?
Answer: inactive

Question: With `CN(C)C(=S)S` as the compound, how does the outcome read?
Answer: inactive

Question: For `Clc1cccc(Cl)c1Cl`, which outcome is on record?
Answer: inactive

Question: For `Clc1cccc(Cl)c1`, which outcome is on record?
Answer: inactive

Question: For `CC(C)(C)c1ccccc1O`, which outcome is on record?
Answer: inactive

Question: With `COc1ccccc1N` as the compound, how does the outcome read?
Answer: inactive

Question: For `Oc1cc(Cl)c(Cl)cc1Cl`, which outcome is on record?
Answer: inactive

Question: Which outcome does the source give for `CCCCCCCCCCCCc1cccc(S(=O)(=O)O)c1` here?
Answer: inactive

Question: Which outcome does the source give for `CC(C)O.CC(C)O.OCCN(CCO)CCO.OCCN(CCO)CCO.[Ti]` here?
Answer: inactive

Question: With `O=C(N[C@H]1CN2CCC1CC2)c1ccc2c(c1)OCCO2` as the compound, how does the outcome read?
Answer: inactive
